{
  "source": "PubChem BioAssay (EPA / NIEHS)",
  "note": "Several values for one entry are separate records, joined by “and”; a condition that tells them apart may be missing. Equal values may be shown once. Some structures have more than one record in an assay (separate samples or runs), and their calls can disagree. Activity calls are given as the source filed them. How the source made its calls: active means hit-call score of the fitted dose curve at least 0.9, where 1 is the maximum; inactive means score below 0.9.",
  "data": [
    {"assay": "ATG_PXRE_CIS: Attagene CIS-FACTORIAL HepG2 Assay for human Pregnane X Receptor Element (PXRE) (AID 2282957)", "settings": "HepG2 Attagene CIS-FACTORIAL PXRE reporter, mRNA; actives raise or lower the signal", "experimental": "ATG_CIS is a cell-based, multiplexed-readout assay that uses HepG2, a human liver cell line, with measurements taken at 24 hours after chemical dosing in a 24-well plate.ATG_PXRE_CIS is one of 52 assay component(s) measured or calculated from the ATG_CIS assay. It is designed to make measurements of mRNA induction, a form of inducible reporter, as detected with fluorescence intensity signals by Reverse transcription polymerase chain reaction (RT-PCR) and Capillary electrophoresis technology.Data from the assay component ATG_PXRE_CIS was analyzed into 1 assay endpoint. This assay endpoint, ATG_PXRE_CIS, was analyzed with bidirectional fitting relative to DMSO as the negative control and baseline of activity. Using a type of inducible reporter, measures of mRNA for gain or loss-of-signal activity can be used to understand the reporter gene at the transcription factor-level as they relate to the gene NR1I2. Furthermore, this assay endpoint can be referred to as a primary readout, because this assay has produced multiple assay endpoints where this one serves a reporter gene function. To generalize the intended target to other relatable targets, this assay endpoint is annotated to the nuclear receptor intended target family, where the subfamily is non-steroidal.\nHuman liver HepG2 cells are transiently transfected with multiple reporter transcription units (MRTUs) in 6-well plates using FuGene 6 reagent (Roche; 3 ml FuGene/1 mg DNA). The MRTU constructs are regulated by a cis-regulating element (promoter). […] A major difference between the CIS and TRANS system is that in CIS activities of endogenous TFs are measured, whereas the TRANS assay evaluates changes in activities of exogenous, chimeric NR-Gal4 proteins. […] At the end of 24 hour incubation, total RNA was isolated using TriZol reagent (Invitrogen). The isolated RNA is then reverse-transcribed using oligo(dT) primer and Mo-MLV reverse transcriptase (Invitrogen) with DNAse I (Ambion) treatment for 30 min. The one-tenth of the produced cDNA was amplified by PCR using Taq DNA polymerase (Invitrogen) and two reporter sequence-specific primers. The PCR products were fluorescently labeled by primer extension with 6-arboxyfluorescein (6-FAM) 5'-labeled reporter sequence-specific primer (2 min at 95 C, 20 s at 68 C and 10 min at 72 C) and these products were digested with 5U of HpaI (New England Biolabs) for 2h at 37 C. The fragments were purified using Qiaquick PCR columns (Qiagen), analyzed on an ABI 3130xL genetic analyzer (Applied Biosystems) with peak positions identified by using a set of X-rhodamine (ROX)-labeled MapMarker1000 molecular weight standards (BioVentures). The raw capillary electrophoresis data was processed using Attagraph software (Attagene).", "values": [
      {"smiles": "CNC(=S)S", "AC50": "80 µM (active)", "outcome": "inactive"},
      {"smiles": "CO/C=C(/C(=O)OC)c1ccccc1Oc1cc(Oc2ccccc2C#N)ncn1", "AC50": "526 nM (active) [middle of 6 runs]"},
      {"smiles": "O=C(O)COc1nc(Cl)c(Cl)cc1Cl", "AC50": "59.9 µM (active)"},
      {"smiles": "CCOP(=S)(OCC)SCn1c(=O)oc2cc(Cl)ccc21", "AC50": "2.21 µM (active)"},
      {"smiles": "N#Cc1nn(-c2c(Cl)cc(C(F)(F)F)cc2Cl)c(N)c1S(=O)C(F)(F)F", "note": "(stereo not given)", "AC50": "2.37 µM (active) and 44.9 µM (active)"},
      {"smiles": "CC1=C(C(=O)Nc2ccccc2)SCCO1", "AC50": "40.4 µM (active)"},
      {"smiles": "COc1ccc(C(c2ccc(OC)cc2)C(Cl)(Cl)Cl)cc1", "AC50": "4.17 µM (active) [middle of 4 runs]", "outcome": "inactive"},
      {"smiles": "COc1nc(NC(C)C)nc(NC(C)C)n1", "outcome": "inactive", "AC50": "18.6 µM (active)"},
      {"smiles": "CCCCOC(=O)c1ccccc1C(=O)OCCCC", "AC50": "27.4 µM (active) [middle of 5 runs]"},
      {"smiles": "Fc1ccc(Oc2ccnc3cc(Cl)cc(Cl)c23)cc1", "outcome": "inactive"},
      {"smiles": "COP(=S)(OC)Oc1nc(Cl)c(Cl)cc1Cl", "AC50": "13.7 µM (active)"},
      {"smiles": "N#CC(CCc1ccc(Cl)cc1)(Cn1cncn1)c1ccccc1", "note": "(stereo not given)", "AC50": "1.5 µM (active)"},
      {"smiles": "CCCN(CCC)c1c([N+](=O)[O-])cc(S(N)(=O)=O)cc1[N+](=O)[O-]", "AC50": "302 nM (active) and 134 nM (active) and 567 nM (active)"},
      {"smiles": "C#CCOS(=O)OC1CCCCC1Oc1ccc(C(C)(C)C)cc1", "note": "(stereo not given)", "AC50": "0.661 µM (active)"},
      {"smiles": "COc1cnc(OC)n2nc(NS(=O)(=O)c3c(OCC(F)F)cccc3C(F)(F)F)nc12", "AC50": "22 µM (active) and 16.4 µM (active)"},
      {"smiles": "Cc1cc(Cl)ccc1OCC(=O)O", "outcome": "inactive"},
      {"smiles": "CNC(=O)ON=CC(C)(C)SC", "outcome": "inactive"},
      {"smiles": "C=CC1(C)OC(=O)N(c2cc(Cl)cc(Cl)c2)C1=O", "note": "(stereo not given)", "outcome": "inactive", "AC50": "17.3 µM (active) and 31.1 µM (active) and 33 µM (active)"},
      {"smiles": "CON(C)C(=O)Nc1ccc(Cl)c(Cl)c1", "AC50": "26.7 µM (active) [middle of 4 runs]"},
      {"smiles": "CC(C)(C)c1ccc(CSc2cnn(C(C)(C)C)c(=O)c2Cl)cc1", "AC50": "2.14 µM (active)"},
      {"smiles": "CCOc1cc(Oc2ccc(C(F)(F)F)cc2Cl)ccc1[N+](=O)[O-]", "AC50": "8.64 µM (active)"},
      {"smiles": "CCOC(=O)C(Cl)Cc1cc(-n2nc(C)n(C(F)F)c2=O)c(F)cc1Cl", "note": "(stereo not given)", "AC50": "39.8 µM (active)"},
      {"smiles": "COP(N)(=O)SC", "note": "(stereo not given)", "outcome": "inactive"},
      {"smiles": "Cc1ccc(-c2c(Cl)nc(C#N)n2S(=O)(=O)N(C)C)cc1", "AC50": "3.08 µM (active)"},
      {"smiles": "CCCCC(CC)COC(=O)c1ccccc1C(=O)OCC(CC)CCCC", "note": "(stereo not given)", "AC50": "9.84 µM (active)"},
      {"smiles": "CN(C)C(=S)SSC(=S)N(C)C", "outcome": "inactive"},
      {"smiles": "CC(C)Oc1cc(-n2nc(C(C)(C)C)oc2=O)c(Cl)cc1Cl", "AC50": "0.284 µM (active)"},
      {"smiles": "COC(=O)c1ccccc1C(=O)OC", "AC50": "32.8 µM (active)"},
      {"smiles": "CCCC1COC(Cn2cncn2)(c2ccc(Cl)cc2Cl)O1", "note": "(stereo not given)", "AC50": "4.09 µM (active) and 85 µM (active)"},
      {"smiles": "CCON=C(CC)C1=C(O)CC(c2c(C)cc(C)cc2C)CC1=O", "note": "(stereo not given)", "AC50": "34.9 µM (active)"},
      {"smiles": "CCc1nn(C)c(C(=O)NCc2ccc(C(C)(C)C)cc2)c1Cl", "AC50": "3.17 µM (active)"},
      {"smiles": "OC(c1ccc(Cl)cc1)(c1cncnc1)c1ccccc1Cl", "note": "(stereo not given)", "outcome": "inactive", "AC50": "2.17 µM (active)"},
      {"smiles": "CC(Oc1ccc(Cl)cc1Cl)C(=O)O", "note": "(stereo not given)", "AC50": "79.7 µM (active)"},
      {"smiles": "O=C(Nc1ccccc1)Nc1ccnc(Cl)c1", "outcome": "inactive"},
      {"smiles": "CC1COC(Cn2cncn2)(c2ccc(Oc3ccc(Cl)cc3)cc2Cl)O1", "note": "(stereo not given)", "AC50": "2 µM (active)"}
    ]}
  ]
}
